In PubChem BioAssay one finds z-score and composite z-score data, which are given here for 13 compounds.

Each structure is given as a SMILES string. Calls of active or inactive are those of the source. Unless noted, how the calls were made is not given here.

Test [1] is described as follows: HepG2 liver cancer cell viability effects, profiling panel, resazurin fluorescence, 24 h, PK04 Diversity Set (AID 1172). Further: test concentration not given here. As to conditions: higher = more signal.
A short description of test [2]: basal S. cerevisiae growth modulation, no modifier, primary screen, OD600, strain BY4716, 24 h, basal condition (AID 1173). As to conditions: OD600, 24 h, higher = more signal, called active from +8 up or from −8 down.
Test [3] in a line: MM1S myeloma cell viability, profiling panel, resazurin fluorescence, basal, 24 h, PK04 Diversity Set (AID 1174). Further: test concentration not given here. The conditions noted are these: higher = more signal, called active from +8 up or from −8 down. For orientation: Resazurin is reduced to fluorescent resorufin, in cell work by metabolically active cells.
Test [4] concerns the target Dihydroorotate dehydrogenase (quinone), mitochondrial (Plasmodium falciparum (isolate 3D7)) (UniProt Q08210). The test can be described thus: PfDHODH enzyme inhibitors, primary screen, biochemical, C-terminal His tag, absorbance 600 nm (AID 1175).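 Further: recombinant parasite enzyme with a five histidine tag at its C terminus; test concentration not given here.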 As to conditions: DCIP absorbance 600 nm, higher = more signal, called active from +8 up or from −8 down.
Test [5] in a line: P. aeruginosa biofilm formation inhibitors, primary screen, strain PAO1, LB-PBS medium, absorbance 600 nm (AID 1176). Further: test concentration not given here. As to conditions: P. aeruginosa PAO1 growth/biofilm, A600, 12 h; higher = more signal.
A short description of test [6]: S. cerevisiae RM11-1a growth modifiers, primary screen, strain RM11-1a, OD600, basal, 24 h (AID 1177).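 Further: cultures grown under basal conditions with no added stressor; test concentration not given here.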 As to conditions: OD600, 24 h, higher = more signal, called active from +8 up or from −8 down.
Test [7] in a line: E. coli acrAB mutant growth effects, primary screen, E. coli filamentation inducers, strain DRC39, OD650, 24 h (AID 1178).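 Further: growth measured as culture turbidity by optical density at 650 nm; test concentration not given here.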 The conditions noted are these: higher = more signal, called active from +8 up or from −8 down.
A short description of test [8]: E. coli acrAB mutant growth effects, primary screen, E. coli filamentation inducers, strain DRC39, OD650, 48 h (AID 1179).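 Further: screen aims at cell division blockers that make cells filament.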 The conditions noted are these: E. coli DRC39 delta-acrAB growth, higher = more signal, called active from +8 up or from −8 down.
Test [9] can be described thus: RPMI8226 myeloma cell viability, profiling panel, resazurin fluorescence, basal, 24 h, PK04 Diversity Set (AID 1180).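 Further: RPMI8826 multiple myeloma cell line at 5000 cells per well; test concentration not given here.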 The conditions noted are these: higher = more signal.
For test [10], the target named is E3 ubiquitin-protein ligase XIAP (Homo sapiens) (UniProt P98170). The test can be described thus: XIAP binders, primary screen, biophysical, small-molecule microarray, fluorescence 635 nm (AID 1181).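 Further: score merges 667 nm emission and signal to noise over triplicate slides.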 As to conditions: small-molecule microarray binding, higher = more signal.
E3 ubiquitin-protein ligase XIAP (Homo sapiens), sequence (P98170 whole entry, looked up): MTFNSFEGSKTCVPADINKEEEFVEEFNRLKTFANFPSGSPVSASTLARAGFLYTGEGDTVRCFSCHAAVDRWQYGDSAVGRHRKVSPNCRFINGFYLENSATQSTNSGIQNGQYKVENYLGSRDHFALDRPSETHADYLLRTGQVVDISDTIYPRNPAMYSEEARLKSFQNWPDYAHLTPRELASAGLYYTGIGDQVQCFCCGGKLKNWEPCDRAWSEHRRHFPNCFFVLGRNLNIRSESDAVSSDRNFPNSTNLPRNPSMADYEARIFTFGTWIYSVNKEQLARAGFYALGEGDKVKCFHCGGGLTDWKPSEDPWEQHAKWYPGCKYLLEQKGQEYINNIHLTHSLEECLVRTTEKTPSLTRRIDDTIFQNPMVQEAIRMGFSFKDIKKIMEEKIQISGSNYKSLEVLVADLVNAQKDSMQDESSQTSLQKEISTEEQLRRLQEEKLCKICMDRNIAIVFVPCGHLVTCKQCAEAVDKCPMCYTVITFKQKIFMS

Dihydroorotate dehydrogenase (quinone), mitochondrial (Plasmodium falciparum (isolate 3D7)), sequence (Q08210 whole entry, looked up): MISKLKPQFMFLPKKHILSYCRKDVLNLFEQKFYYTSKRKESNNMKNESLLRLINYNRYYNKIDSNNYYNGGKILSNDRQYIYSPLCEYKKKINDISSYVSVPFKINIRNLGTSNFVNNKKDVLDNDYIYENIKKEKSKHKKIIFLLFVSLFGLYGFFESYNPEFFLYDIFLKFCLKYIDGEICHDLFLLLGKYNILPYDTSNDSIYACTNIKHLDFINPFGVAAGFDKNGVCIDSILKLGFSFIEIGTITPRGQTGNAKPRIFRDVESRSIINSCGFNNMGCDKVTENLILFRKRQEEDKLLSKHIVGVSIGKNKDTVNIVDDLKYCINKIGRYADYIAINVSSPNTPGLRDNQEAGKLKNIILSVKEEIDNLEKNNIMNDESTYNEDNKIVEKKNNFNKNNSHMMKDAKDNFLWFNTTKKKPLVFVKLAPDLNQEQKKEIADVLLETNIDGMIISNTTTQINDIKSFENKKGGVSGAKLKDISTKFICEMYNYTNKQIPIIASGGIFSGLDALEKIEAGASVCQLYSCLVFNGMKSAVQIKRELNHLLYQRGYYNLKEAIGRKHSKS

Take `CCN1C(=O)[C@H]2[C@H]3[C@H](O)[C@H](O)CC(=O)[C@@H]3CC[C@H]2C1=O`: the z-score in [1] was -0.309; in test [2], -0.553 (inactive); in test [3], -0.399 (inactive); in test [5], -0.72 (inactive); in [6], -0.162 (inactive); in [7], -0.307 (inactive). Moreover, the z-score was -0.164 (inactive) in test [8] and -0.752 in test [9]. Also, the composite z-score in test [4] is -0.308 (inactive); in test [10] it was 0.112.
With `C[C@@H]1NC(=O)[C@@H](C)COC(=O)[C@H](C)NC(=O)[C@@H](C)COC1=O`, the z-score in [1] is 0.0907; in test [2], -2.62 (inactive); in test [3], -0.325 (inactive); in test [5] it was 0.365 (inactive); in [6] it was -1.09 (inactive); in test [7], -0.0144 (inactive). In addition, the z-score in [8] is -1.87 (inactive); in [9], 0.18. For the same compound, the results for the composite z-score in test [4] and in test [10] were -3.05 (inactive) and 0.0714, respectively.
For the compound `CCOC(=O)[C@H](CC(C)C)NC(=O)CCC1CC(OC(=O)NCc2cccc3ccccc23)CC2(CCCC(COC(=O)NCCCN3CCCC3=O)O2)O1` (stereo not given in full), the z-score in [1] was 0.281; in test [2], -0.761 (inactive); in test [3], 0.826 (inactive); in [5] it was -0.47 (inactive); in test [6] it was 0.209 (inactive); in test [7], -0.134 (inactive). For the same compound, the figures for the z-score in test [8] and in test [9] were 0.323 (inactive) and -0.241, respectively. Moreover, the figures for the composite z-score in test [4] and in [10] were 0.0067 (inactive) and -0.104, respectively.
For `CCCNC(=O)OC[C@H]1O[C@H](CCON=Cc2ccc(C(=O)N3[C@H](c4ccc(C)cc4)[C@@H](C)CC[C@H]3C(=O)OC)cc2)C=C[C@@H]1Oc1ccc(OC)cc1`, the z-score in [1] is -0.73; in test [2], 1.85 (inactive); in [3], -0.686 (inactive); in test [5], 0.511 (inactive); in [6], 0.729 (inactive); in test [7] it was 0.567 (inactive). In addition, the figures for the z-score in test [8] and in test [9] were 0.353 (inactive) and -0.203, respectively. For the same compound, the composite z-score was 0.415 (inactive) in test [4] and 0.0623 in test [10].
Regarding `CCCCc1nc2c(c3c1C[C@H](C)OC3)CN(CCOc1ccccc1)CC2`, the z-score in [1] was -0.492; in [2] it was -3.28 (inactive); in [3], 0.422 (inactive); in test [5], 1.1 (inactive); in [6] it was -1.49 (inactive); in test [7] it was 1.18 (inactive). Further, the figures for the z-score in [8] and in [9] were -0.908 (inactive) and 0.386, respectively. The results for the composite z-score in test [4] and in test [10] were -0.845 (inactive) and 0.437, respectively.
Consider `C[C@@H](c1ccccc1)N1C(=O)[C@H]2[C@H]3[C@H](O)[C@H](O)CC(=NO[C@@H]4O[C@H](CO)[C@@H](O)[C@H](O)[C@H]4O)[C@H]3CC[C@H]2C1=O`, for which the z-score in [1] is -0.495; in [2], 0.561 (inactive); in test [3], 0.174 (inactive); in test [5], 0.389 (inactive); in test [6], 0.0857 (inactive); in test [7] it was -0.837 (inactive). Moreover, the z-score is 0.11 (inactive) in [8] and 0.577 in [9]. Besides, the composite z-score is -0.28 (inactive) in test [4] and 0.057 in test [10].
Consider `O=C1C[C@@H](O)[C@@H](O)[C@@H]2[C@@H]3C(=O)N(Cc4ccc5c(c4)OCO5)C(=O)[C@@H]3CC[C@H]12`, for which the z-score in test [1] is 0.201; in [2], 0.0442 (inactive); in test [3], -0.0254 (inactive); in test [5] it was -0.0121 (inactive); in test [6], -0.545 (inactive); in [7], -0.494 (inactive). Further, the figures for the z-score in test [8] and in test [9] were -0.389 (inactive) and -0.0372, respectively. Also, the composite z-score in test [4] is -0.564 (inactive); in test [10], -0.152.
Turning to `C[C@@H]1CC[C@H]2C(=O)O[C@@H](COc3ccc(C(C)(C)C)cc3)CN2[C@@H]1c1ccc(Br)cc1`, the z-score was 0.937 in test [1]; -0.752 (inactive) in test [2]; 0.23 (inactive) in test [3]; -0.291 (inactive) in [5]; -0.176 (inactive) in [6]; 0.095 (inactive) in [7]. The z-score in test [8] is 0.408 (inactive); in test [9] it was 1.06. Also, the composite z-score is -0.184 (inactive) in test [4] and 0.072 in test [10].
Regarding `CCN1C(=O)[C@H]2[C@H]3[C@H](O)[C@H](O)CC(=O)[C@H]3CC[C@H]2C1=O`, the z-score was -0.195 in test [1]; -0.286 (inactive) in test [2]; -0.242 (inactive) in [3]; -0.543 (inactive) in test [5]; -0.896 (inactive) in test [6]; -0.519 (inactive) in [7]. Further, the values for the z-score in test [8] and in test [9] were -0.177 (inactive) and -0.0216, respectively. Further, the composite z-score in [4] was -0.794 (inactive); in test [10], -0.0476.
With `C[C@@H]1CC[C@H]2C(=O)O[C@@H](Cc3ccccc3)CN2[C@H]1c1ccc(Br)cc1`, the z-score in [1] was 0.603; in [2] it was -1.06 (inactive); in test [3], 0.656 (inactive); in test [5] it was -0.491 (inactive); in test [6], 0.37 (inactive); in [7], -0.402 (inactive). For the same compound, the z-score in test [8] is -0.161 (inactive); in test [9], 0.0066. Further, the composite z-score is 0.245 (inactive) in test [4] and 0.0871 in test [10].
Turning to `COC(=O)CC=C[C@@H](C)[C@@H]1C=C[C@H](O)[C@@H](CO)O1`, the z-score in test [1] is -0.118; in test [2] it was 0.626 (inactive); in test [3], -3.24 (inactive); in test [5] it was 0.274 (inactive); in [6] it was 0.86 (inactive); in test [7], 0.439 (inactive). The z-score is 0.483 (inactive) in test [8] and -1.28 in test [9]. Besides, the composite z-score was 0.35 (inactive) in test [4] and 0.0727 in [10].
With `CC(CCN1CCCCc2nc(C)c(C)cc21)=NOC[C@@H](C)[C@H](OCc1ccccc1)C(C)C`, the z-score in [1] is -0.345; in [2], -2.36 (inactive); in test [3], -0.13 (inactive); in [5] it was 0.147 (inactive); in [6], -2.61 (inactive); in test [7] it was -1.22 (inactive). Besides, the z-score in [8] was 0.0039 (inactive); in test [9], 0.0342. Further, the composite z-score in [4] was -1.46 (inactive); in [10], 0.0153.
Consider `O=c1n(Cc2cc3c(cc2Cl)OCO3)c(=O)n2n1CC[C@@H]1C(=NOC[C@@H](O)COCc3ccco3)[C@H]3O[C@H]3[C@@H](O)[C@@H]12`, for which the z-score in [1] was -0.0975; in test [2], 0.919 (inactive); in test [3], -0.316 (inactive); in [5] it was 0.471 (inactive); in test [6], 0.716 (inactive); in test [7] it was -0.133 (inactive). Further, the z-score in [8] was -0.527 (inactive); in test [9], -0.614. The composite z-score in test [4] was 0.634 (inactive); in [10], -0.0252.
